Test results taken from the supplement of paper PMC8728848.
Only a selection was taken, and the strongest signals are over-represented in it overall.

Assays:
Experiment in all cases: glycan array binding signal (z-score within array); higher = stronger binding
Conditions in all cases: glycan notation: IUPAC condensed, linker removed
[1] = target: Fuc(a1-2)Gal(b1-4)GlcNAc(b1-3)[Fuc(a1-2)Gal(b1-4)GlcNAc(b1-6)]GalNAc
Procedure, shortened: (§1)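 Negative Z-scores can be read as non-binding. The Z-score is calculated within each array and then averaged across arrays of one protein sequence at different concentrations or buffers and across linkers. Arrays, 3228 in all, were curated from the Consortium for Functional Glycomics database and kept only where the protein sequence was available.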

[2] = target: Fuc(a1-2)Gal(b1-4)[Fuc(a1-3)]GlcNAc(b1-3)Gal(b1-4)[Fuc(a1-3)]GlcNAc(b1-3)Gal(b1-4)[Fuc(a1-3)]GlcNAc
Procedure, shortened: as §1

[3] = target: Fuc(a1-2)[Gal(a1-3)]Gal(b1-4)[Fuc(a1-3)]GlcNAc
Procedure, shortened: as §1

[4] = target: Fuc(a1-2)[GalNAc(a1-3)]Gal(b1-3)GlcNAc(b1-3)GalNAc
Procedure, shortened: as §1

[5] = target: Fuc(a1-2)[GalNAc(a1-3)]Gal(b1-4)Glc
Procedure, shortened: as §1

[6] = target: Fuc(a1-2)[GalNAc(a1-3)]Gal(b1-4)GlcNAc(b1-3)[Fuc(a1-2)[GalNAc(a1-3)]Gal(b1-4)GlcNAc(b1-6)]GalNAc
Procedure, shortened: as §1

[7] = target: Fuc(a1-3)[Gal(b1-4)]Glc6S
Procedure, shortened: as §1

[8] = target: Fuc(a1-3)[Gal3S(b1-4)]GlcNAc
Procedure, shortened: as §1

[9] = target: Fuc(a1-3)[GalNAc(b1-4)]GlcNAc6S
Procedure, shortened: as §1

Gal(a1-3)Gal(b1-4)Glc = target: Gal(a1-3)Gal(b1-4)Glc
Procedure, shortened: as §1

[10] = target: Gal(a1-3)Gal(b1-4)GlcNAc(b1-6)GalNAc
Procedure, shortened: as §1

[11] = target: Gal(a1-3)[Gal(a1-4)]Gal(b1-4)GlcNAc
Procedure, shortened: as §1

[12] = target: Gal(b1-3)GalNAc(b1-4)Gal(b1-4)Glc
Procedure, shortened: as §1

[13] = target: Gal(b1-3)GlcNAc(b1-2)Man(a1-3)[GlcNAc(b1-4)][Gal(b1-3)GlcNAc(b1-2)Man(a1-6)]Man(b1-4)GlcNAc(b1-4)GlcNAc
Procedure, shortened: as §1

[14] = target: Gal(b1-3)[Fuc(a1-4)]GlcNAc(b1-3)Gal(b1-4)[Fuc(a1-3)]GlcNAc
Procedure, shortened: as §1

[15] = target: Gal(b1-4)GalNAc(a1-3)[Fuc(a1-2)]Gal(b1-4)GlcNAc
Procedure, shortened: as §1

Gal(b1-4)Glc6S = target: Gal(b1-4)Glc6S
Procedure, shortened: as §1

[16] = target: Gal(b1-4)GlcNAc(b1-2)Man(a1-6)[Man(a1-3)]Man(b1-4)GlcNAc(b1-4)GlcNAc
Procedure, shortened: as §1

[17] = target: Gal(b1-4)GlcNAc(b1-2)[Gal(b1-4)GlcNAc(b1-6)]Man(a1-6)[Gal(b1-4)GlcNAc(b1-2)Man(a1-3)]Man(b1-4)GlcNAc(b1-4)[Fuc(a1-6)]GlcNAc
Procedure, shortened: as §1

[18] = target: Gal(b1-4)GlcNAc(b1-2)[Gal(b1-4)GlcNAc(b1-6)]Man(a1-6)[GlcNAc(b1-4)][Gal(b1-4)GlcNAc(b1-2)Man(a1-3)]Man(b1-4)GlcNAc(b1-4)GlcNAc
Procedure, shortened: as §1

[19] = target: Gal(b1-4)GlcNAc(b1-3)Gal(b1-4)GlcNAc(b1-3)Gal(b1-4)GlcNAc(b1-3)Gal(b1-4)GlcNAc(b1-2)[Gal(b1-4)GlcNAc(b1-3)Gal(b1-4)GlcNAc(b1-3)Gal(b1-4)GlcNAc(b1-3)Gal(b1-4)GlcNAc(b1-6)]Man(a1-6)[Gal(b1-4)GlcNAc(b1-3)Gal(b1-4)GlcNAc(b1-3)Gal(b1-4)GlcNAc(b1-3)Gal(b1-4)GlcNAc(b1-2)Man(a1-3)]Man(b1-4)GlcNAc(b1-4)[Fuc(a1-6)]GlcNAc
Procedure, shortened: as §1

[20] = target: Gal3S(b1-4)[Fuc(a1-3)]GlcNAc6S
Procedure, shortened: as §1

Gal3S6S(b1-4)GlcNAc6S = target: Gal3S6S(b1-4)GlcNAc6S
Procedure, shortened: as §1

Gal4S(b1-4)GlcNAc = target: Gal4S(b1-4)GlcNAc
Procedure, shortened: as §1

Gal4S6S(b1-4)GlcNAc = target: Gal4S6S(b1-4)GlcNAc
Procedure, shortened: as §1

Gal6S(b1-3)GlcNAc6S = target: Gal6S(b1-3)GlcNAc6S
Procedure, shortened: as §1

GalNAc(b1-4)GlcNAc = target: GalNAc(b1-4)GlcNAc
Procedure, shortened: as §1

GalNAc(b1-4)GlcNAc6S = target: GalNAc(b1-4)GlcNAc6S
Procedure, shortened: as §1

GalNAc6S(b1-4)GlcNAc = target: GalNAc6S(b1-4)GlcNAc
Procedure, shortened: as §1

[21] = target: GlcNAc(b1-2)Man(a1-3)[GlcNAc(b1-2)Man(a1-6)]Man(b1-4)GlcNAc(b1-4)GlcNAc
Procedure, shortened: as §1

[22] = target: GlcNAc(b1-2)[GlcNAc(b1-6)]Man(a1-6)[GlcNAc(b1-2)Man(a1-3)]Man(b1-4)GlcNAc(b1-4)[Fuc(a1-6)]GlcNAc
Procedure, shortened: as §1

[23] = target: GlcNAc(b1-2)[GlcNAc(b1-6)]Man(a1-6)[GlcNAc(b1-4)][GlcNAc(b1-2)Man(a1-3)]Man(b1-4)GlcNAc(b1-4)GlcNAc
Procedure, shortened: as §1

[24] = target: GlcNAc(b1-4)[GlcNAc(b1-6)]GalNAc
Procedure, shortened: as §1

GlcNAc(b1-6)GalNAc = target: GlcNAc(b1-6)GalNAc
Procedure, shortened: as §1

[25] = target: GlcNAc6S(b1-3)Gal(b1-4)GlcNAc
Procedure, shortened: as §1

[26] = target: Man(a1-2)Man(a1-2)Man(a1-6)[Man(a1-3)]Man
Procedure, shortened: as §1

[27] = target: Man(a1-2)Man(a1-6)[Man(a1-3)]Man(a1-6)[Man(a1-2)Man(a1-2)Man(a1-3)]Man
Procedure, shortened: as §1

[28] = target: Man(a1-3)[Man(a1-6)]Man(a1-6)[Man(a1-3)]Man(b1-4)GlcNAc(b1-4)GlcNAc
Procedure, shortened: as §1

[29] = target: Neu5Ac(a2-3)Gal(b1-3)GlcNAc(b1-6)GalNAc
Procedure, shortened: as §1

[30] = target: Neu5Ac(a2-3)Gal(b1-3)[GlcNAc(b1-6)]GalNAc
Procedure, shortened: as §1

[31] = target: Neu5Ac(a2-3)Gal(b1-4)GlcNAc(b1-3)Gal(b1-4)[Fuc(a1-3)]GlcNAc
Procedure, shortened: as §1

[32] = target: Neu5Ac(a2-3)Gal(b1-4)[Fuc(a1-3)]GlcNAc(b1-3)Gal
Procedure, shortened: as §1

[33] = target: Neu5Ac(a2-3)Gal6S(b1-4)[Fuc(a1-3)]GlcNAc
Procedure, shortened: as §1

[34] = target: Neu5Ac(a2-6)Gal(b1-4)GlcNAc(b1-2)Man(a1-3)Man(b1-4)GlcNAc(b1-4)GlcNAc
Procedure, shortened: as §1

[35] = target: Neu5Ac(a2-6)Gal(b1-4)GlcNAc(b1-6)GalNAc
Procedure, shortened: as §1

[36] = target: Neu5Ac(a2-8)Neu5Ac(a2-8)Neu5Ac
Procedure, shortened: as §1

Neu5Gc(a2-6)GalNAc = target: Neu5Gc(a2-6)GalNAc
Procedure, shortened: as §1

B1: AT1G73650(15) (Arabidopsis thaliana), F4HRY1 (protein)
chain: MGTVLDSHFLALTAIVTVIYQFIFFVITALFKFDQVTDFAGSTNFVILAVLTLVLKASWHFRQIVLTLLVVVWGLRLGIFLLMETRILQWGEDRRFDEQRGNIVRLIIFWTLQAVWVWTVSLPLTLVNASDGGGSLKPADVIGWTMETWVFGFLIEAAADQQKLSFKNSPENRGKWCDVGVWKYSRHPNYFGEMETLLWWGIFVAASPVLEGAEYLVIFGPLFLTLLLLFVSGIPLLEASADKKHGNSGAYRSYKKTTSPLILFPRGVYGNLPGWFKTVFLFEFPFYSRNLPQEGRLQNSKEKEVKDD
Q: How did the “glycan array binding signal (z-score)” value [1] turn out when B1 was run?
A: The value was 2.33.

Q: And the “glycan array binding signal (z-score)” value [2]?
A: The value was -0.048.

Q: What about the “glycan array binding signal (z-score)” value [3] of the same binder?
A: The value was -0.438.

Q: What about the “glycan array binding signal (z-score)” value [4] of the same binder?
A: The value was 0.226.

Q: What about the “glycan array binding signal (z-score)” value [5] of the same binder?
A: The value was -0.567.

Q: What about the “glycan array binding signal (z-score)” value [6] of the same binder?
A: Its value is -0.573.

Q: And the “glycan array binding signal (z-score)” value [7]?
A: The value was 2.65.

Q: What about the “glycan array binding signal (z-score)” value [8] of the same binder?
A: The value was 3.17.

Q: What about the “glycan array binding signal (z-score)” value [9] of the same binder?
A: Its value is -0.217.

Q: And the “glycan array binding signal (z-score)” value (Gal(a1-3)Gal(b1-4)Glc)?
A: Its value is 3.4.

Q: And the “glycan array binding signal (z-score)” value [10]?
A: Its value is -0.542.

Q: And the “glycan array binding signal (z-score)” value [11]?
A: Its value is 3.43.

Q: What about the “glycan array binding signal (z-score)” value [12] of the same binder?
A: The value was 3.21.

Q: And the “glycan array binding signal (z-score)” value [13]?
A: Its value is -0.213.

Q: What about the “glycan array binding signal (z-score)” value [14] of the same binder?
A: The value was -0.287.

Q: And the “glycan array binding signal (z-score)” value [15]?
A: The value was -0.354.

Q: What about the “glycan array binding signal (z-score)” value (Gal(b1-4)Glc6S) of the same binder?
A: The value was 2.95.

Q: What about the “glycan array binding signal (z-score)” value [16] of the same binder?
A: Its value is -0.586.

Q: And the “glycan array binding signal (z-score)” value [17]?
A: Its value is 1.65.

Q: And the “glycan array binding signal (z-score)” value [18]?
A: The value was -0.494.

Q: What about the “glycan array binding signal (z-score)” value [19] of the same binder?
A: The value was -0.173.

Q: And the “glycan array binding signal (z-score)” value [20]?
A: Its value is 1.88.

Q: And the “glycan array binding signal (z-score)” value (Gal3S6S(b1-4)GlcNAc6S)?
A: Its value is 0.919.

Q: And the “glycan array binding signal (z-score)” value (Gal4S(b1-4)GlcNAc)?
A: Its value is -0.333.

Q: What about the “glycan array binding signal (z-score)” value (Gal4S6S(b1-4)GlcNAc) of the same binder?
A: Its value is -0.444.

Q: What about the “glycan array binding signal (z-score)” value (Gal6S(b1-3)GlcNAc6S) of the same binder?
A: The value was -0.282.

Q: And the “glycan array binding signal (z-score)” value (GalNAc(b1-4)GlcNAc)?
A: Its value is 4.01.

Q: And the “glycan array binding signal (z-score)” value (GalNAc(b1-4)GlcNAc6S)?
A: Its value is -0.402.

Q: And the “glycan array binding signal (z-score)” value (GalNAc6S(b1-4)GlcNAc)?
A: Its value is 0.513.

Q: What about the “glycan array binding signal (z-score)” value [21] of the same binder?
A: The value was -0.569.

Q: And the “glycan array binding signal (z-score)” value [22]?
A: The value was 0.047.

Q: And the “glycan array binding signal (z-score)” value [23]?
A: The value was -0.322.

Q: What about the “glycan array binding signal (z-score)” value [24] of the same binder?
A: Its value is -0.41.

Q: What about the “glycan array binding signal (z-score)” value (GlcNAc(b1-6)GalNAc) of the same binder?
A: The value was -0.154.

Q: What about the “glycan array binding signal (z-score)” value [25] of the same binder?
A: The value was -0.641.

Q: And the “glycan array binding signal (z-score)” value [26]?
A: The value was -0.361.

Q: What about the “glycan array binding signal (z-score)” value [27] of the same binder?
A: The value was -0.508.

Q: What about the “glycan array binding signal (z-score)” value [28] of the same binder?
A: The value was -0.566.

Q: And the “glycan array binding signal (z-score)” value [29]?
A: Its value is 3.42.

Q: What about the “glycan array binding signal (z-score)” value [30] of the same binder?
A: The value was -0.402.

Q: And the “glycan array binding signal (z-score)” value [31]?
A: The value was 1.23.

Q: And the “glycan array binding signal (z-score)” value [32]?
A: Its value is -0.714.

Q: And the “glycan array binding signal (z-score)” value [33]?
A: Its value is -0.428.

Q: What about the “glycan array binding signal (z-score)” value [34] of the same binder?
A: Its value is -0.274.

Q: What about the “glycan array binding signal (z-score)” value [35] of the same binder?
A: Its value is 7.33.

Q: What about the “glycan array binding signal (z-score)” value [36] of the same binder?
A: Its value is 2.92.

Q: And the “glycan array binding signal (z-score)” value (Neu5Gc(a2-6)GalNAc)?
A: Its value is 3.69.
